Results from PubChem BioAssay AID1159580 (chemical genetic matrix, 2015).
Screen size: about 5,500 compounds; about 2,000 (36%) were called active. Not shown: some 18% with an inconclusive outcome. No stated cut-off is given here; in the data, active means normalized growth mostly below about 0.91 (no sharp cut-off); inconclusive means no clear call, values can overlap the other calls; inactive means mostly above about 0.92. The list shows a part of the results.

Assay: chemical genetic growth profiling, strain panel (AID 1159580);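 further: tested at 20 µM; growth read once vehicle control cultures reached saturation at 30 °C; 1 = growth at the plate median or of vehicle wells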
Conditions: growth OD
[1] = S. cerevisiae deletion strains, locus YDL101C, strain DUN1, stronger effect = lower value
[2] = S. cerevisiae deletion strains, locus YHR030C, strain SLT2, stronger effect = lower value
[3] = S. cerevisiae deletion strains, locus YAL013W, strain DEP1, stronger effect = lower value
[4] = S. cerevisiae deletion strains, locus YBR229C, strain ROT2, stronger effect = lower value
[5] = S. cerevisiae deletion strains, locus YDL134C, strain PPH21, stronger effect = lower value
[6] = S. cerevisiae deletion strains, locus YDR150W, strain NUM1, stronger effect = lower value
[7] = S. cerevisiae deletion strains, locus YEL061C, strain CIN8, stronger effect = lower value
[8] = S. cerevisiae deletion strains, locus YGR078C, strain PAC10, stronger effect = lower value
[9] = S. cerevisiae deletion strains, locus YHR087W, strain rtc3, stronger effect = lower value
[10] = S. cerevisiae deletion strains, locus YJR043C, strain POL32, stronger effect = lower value
[11] = S. cerevisiae deletion strains, locus YJR075W, strain HOC1, stronger effect = lower value
[12] = S. cerevisiae deletion strains, locus YLR039C, strain RIC1, stronger effect = lower value
[13] = S. cerevisiae deletion strains, locus YLR058C, strain SHM2 (second series), stronger effect = lower value
[14] = S. cerevisiae deletion strains, locus YLR085C, strain ARP6, stronger effect = lower value
[15] = S. cerevisiae deletion strains, locus YLR262C, strain YPT6, stronger effect = lower value
[16] = S. cerevisiae deletion strains, locus YML094W, strain GIM5, stronger effect = lower value
[17] = S. cerevisiae deletion strains, locus YMR219W, strain ESC1, stronger effect = lower value
[18] = S. cerevisiae deletion strains, locus YMR263W, strain SAP30, stronger effect = lower value
[19] = S. cerevisiae deletion strains, locus YNL153C, strain GIM3, stronger effect = lower value
[20] = S. cerevisiae deletion strains, locus YNL298W, strain CLA4 (second series), stronger effect = lower value
[21] = S. cerevisiae deletion strains, locus YNL322C, strain KRE1, stronger effect = lower value
[22] = S. cerevisiae deletion strains, locus YNR030W, strain Alg12, stronger effect = lower value
[23] = S. cerevisiae deletion strains, locus YPL055C, strain LGE1, stronger effect = lower value
[24] = S. cerevisiae deletion strains, locus YPL241C, strain CIN2, stronger effect = lower value
[25] = S. cerevisiae deletion strains, locus YPR135W, strain CTF4, stronger effect = lower value
[26] = S. cerevisiae deletion strains, locus YGR229C, strain SMI1, stronger effect = lower value
[27] = S. cerevisiae deletion strains, locus YAL040C, strain CLN3, stronger effect = lower value
[28] = S. cerevisiae deletion strains, locus YDR363W, strain ESC2, stronger effect = lower value
[29] = S. cerevisiae deletion strains, locus YER002W, strain NOP16, stronger effect = lower value
[30] = S. cerevisiae deletion strains, locus YNL175C, strain NOP13, stronger effect = lower value
[31] = S. cerevisiae deletion strains, locus YNL197C, strain WHI3, stronger effect = lower value
[32] = S. cerevisiae deletion strains, locus YNL224C, strain SQS1, stronger effect = lower value
[33] = S. cerevisiae deletion strains, locus YOR083W, strain WHI5 (second series), stronger effect = lower value

Measured: normalized growth

O=C(Nc1c(Br)c(C2CC2)nn1-c1ccccc1)C(Cl)(Cl)Cl
active: S. cerevisiae deletion strains, locus YKL048C, strain ELM1, stronger effect = lower value 0.802 | S. cerevisiae deletion strains, locus YLR113W, strain HOG1, stronger effect = lower value 0.858
inactive: S. cerevisiae deletion strains, locus YAR019C, strain CDC15, stronger effect = lower value 0.92 | S. cerevisiae deletion strains, locus YBL105C, strain PKC1, stronger effect = lower value 0.913 | S. cerevisiae deletion strains, locus YBR135W, strain CKS1, stronger effect = lower value 0.914 | S. cerevisiae deletion strains, locus YBR136W, strain MEC1, stronger effect = lower value 0.923 | S. cerevisiae deletion strains, locus YBR160W, strain CDC28, stronger effect = lower value 0.92 | S. cerevisiae deletion strains, locus YDL017W, strain CDC7, stronger effect = lower value 0.929 | S. cerevisiae deletion strains, locus YDL028C, strain MPS1, stronger effect = lower value 0.93 | [1] 0.927 | S. cerevisiae deletion strains, locus YDL108W, strain KIN28, stronger effect = lower value 0.925 | S. cerevisiae deletion strains, locus YDL132W, strain cdc53, stronger effect = lower value 0.917 | S. cerevisiae deletion strains, locus YDL214C, strain PRR2, stronger effect = lower value 0.897 | S. cerevisiae deletion strains, locus YDR052C, strain DBF4, stronger effect = lower value 0.918 | S. cerevisiae deletion strains, locus YDR054C, strain cdc34, stronger effect = lower value 0.921 | S. cerevisiae deletion strains, locus YDR226W, strain ADK1, stronger effect = lower value 0.909 | S. cerevisiae deletion strains, locus YDR477W, strain SNF1, stronger effect = lower value 0.826 | S. cerevisiae deletion strains, locus YER123W, strain YCK3, stronger effect = lower value 0.769 | S. cerevisiae deletion strains, locus YER133W, strain GLC7, stronger effect = lower value 0.802 | S. cerevisiae deletion strains, locus YFL009W, strain cdc4, stronger effect = lower value 0.92 | S. cerevisiae deletion strains, locus YFL029C, strain CAK1, stronger effect = lower value 0.92 | S. cerevisiae deletion strains, locus YFR003C, strain YPI1, stronger effect = lower value 0.922 | S. cerevisiae deletion strains, locus YFR019W, strain FAB1, stronger effect = lower value 0.932 | S. cerevisiae deletion strains, locus YFR028C, strain CDC14, stronger effect = lower value 0.908 | S. cerevisiae deletion strains, locus YGR040W, strain KSS1, stronger effect = lower value 0.784 | S. cerevisiae deletion strains, locus YGR052W, strain FMP48, stronger effect = lower value 0.856 | S. cerevisiae deletion strains, locus YGR092W, strain DBF2, stronger effect = lower value 0.693 | [2] 0.896 | S. cerevisiae deletion strains, locus YHR079C, strain IRE1, stronger effect = lower value 0.919 | S. cerevisiae deletion strains, locus YHR082C, strain KSP1, stronger effect = lower value 0.919 | S. cerevisiae deletion strains, locus YHR205W, strain SCH9, stronger effect = lower value 0.821 | S. cerevisiae deletion strains, locus YIL147C, strain SLN1, stronger effect = lower value 0.932 | S. cerevisiae deletion strains, locus YJL095W, strain BCK1, stronger effect = lower value 0.824 | S. cerevisiae deletion strains, locus YJL128C, strain PBS2, stronger effect = lower value 0.908 | S. cerevisiae deletion strains, locus YJL157C, strain FAR1, stronger effect = lower value 0.904 | S. cerevisiae deletion strains, locus YJR016C, strain ILV3, stronger effect = lower value 0.929 | S. cerevisiae deletion strains, locus YJR066W, strain TOR1 (second series), stronger effect = lower value 0.832 | S. cerevisiae deletion strains, locus YJR066W, strain TOR1, stronger effect = lower value 0.86 | S. cerevisiae deletion strains, locus YKL067W, strain YNK1, stronger effect = lower value 0.897 | S. cerevisiae deletion strains, locus YKL101W, strain HSL1, stronger effect = lower value 0.882 | S. cerevisiae deletion strains, locus YKL193C, strain SDS22, stronger effect = lower value 0.921 | S. cerevisiae deletion strains, locus YKL203C, strain TOR2, stronger effect = lower value 0.879 | S. cerevisiae deletion strains, locus YLR133W, strain CKI1, stronger effect = lower value 0.871 | S. cerevisiae deletion strains, locus YLR403W, strain SFP1, stronger effect = lower value 0.714 | S. cerevisiae deletion strains, locus YML070W, strain DAK1, stronger effect = lower value 0.901 | S. cerevisiae deletion strains, locus YMR001C, strain CDC5, stronger effect = lower value 0.922 | S. cerevisiae deletion strains, locus YMR205C, strain PFK2 (second series), stronger effect = lower value 0.883 | S. cerevisiae deletion strains, locus YMR277W, strain FCP1, stronger effect = lower value 0.915 | S. cerevisiae deletion strains, locus YNL006W, strain LST8, stronger effect = lower value 0.921 | S. cerevisiae deletion strains, locus YNL020C, strain ARK1, stronger effect = lower value 0.878 | S. cerevisiae deletion strains, locus YNL161W, strain CBK1, stronger effect = lower value 0.925 | S. cerevisiae deletion strains, locus YNL183C, strain NPR1, stronger effect = lower value 0.864 | S. cerevisiae deletion strains, locus YNL207W, strain RIO2, stronger effect = lower value 0.928 | S. cerevisiae deletion strains, locus YNL222W, strain SSU72, stronger effect = lower value 0.928 | S. cerevisiae deletion strains, locus YNL307C, strain MCK1 (second series), stronger effect = lower value 0.812 | S. cerevisiae deletion strains, locus YOL078W, strain AVO1, stronger effect = lower value 0.912 | S. cerevisiae deletion strains, locus YOL136C, strain PFK27, stronger effect = lower value 0.895 | S. cerevisiae deletion strains, locus YOR061W, strain CKA2, stronger effect = lower value 0.872 | S. cerevisiae deletion strains, locus YOR119C, strain RIO1, stronger effect = lower value 0.822 | S. cerevisiae deletion strains, locus YOR231W, strain MKK1, stronger effect = lower value 0.898 | S. cerevisiae deletion strains, locus YOR329C, strain SCD5, stronger effect = lower value 0.925 | S. cerevisiae deletion strains, locus YPL031C, strain PHO85, stronger effect = lower value 0.814 | S. cerevisiae deletion strains, locus YPL153C, strain RAD53, stronger effect = lower value 0.82 | S. cerevisiae deletion strains, locus YPL204W, strain HRR25, stronger effect = lower value 0.735 | S. cerevisiae deletion strains, locus YPL209C, strain IPL1, stronger effect = lower value 0.922 | S. cerevisiae deletion strains, locus YPL256C, strain CLN2, stronger effect = lower value 0.961 | S. cerevisiae deletion strains, locus YPR025C, strain CCL1, stronger effect = lower value 0.923 | S. cerevisiae deletion strains, locus YPR106W, strain ISR1, stronger effect = lower value 0.935 | S. cerevisiae deletion strains, locus YPR111W, strain DBF20, stronger effect = lower value 0.925 | S. cerevisiae deletion strains, strain NNK1, stronger effect = lower value 0.944 | S. cerevisiae deletion strains, strain TSCII, stronger effect = lower value 0.92

Cc1cc(NC(=O)C(Cl)(Cl)Cl)n(-c2ccccc2)n1
active: [12] 0.678 | [15] 0.728
inactive: [3] 0.984 | [4] 0.987 | [1] 0.995 | [5] 0.936 | [6] 0.898 | [7] 0.994 | [8] 0.984 | [2] 0.888 | [9] 0.97 | S. cerevisiae deletion strains, locus YJL187C, strain SWE1, stronger effect = lower value 0.979 | [10] 0.987 | [11] 1 | [13] 0.985 | [14] 0.948 | [16] 1.02 | [17] 0.991 | [18] 0.982 | S. cerevisiae deletion strains, locus YMR307W, strain GAS1, stronger effect = lower value 1.02 | S. cerevisiae deletion strains, locus YNL128W, strain TEP1, stronger effect = lower value 0.975 | [19] 1 | [20] 0.978 | [21] 0.97 | [22] 0.974 | S. cerevisiae deletion strains, locus YOL006C, strain TOP1, stronger effect = lower value 0.864 | [23] 1.04 | [24] 1 | [25] 0.838 | S. cerevisiae strains, strain wild type, stronger effect = lower value 0.96

CC(=O)Nc1cccc(-n2nnc(SCc3ccccc3)n2)c1
inactive: [3] 1.02 | [4] 1.01 | S. cerevisiae deletion strains, locus YCL061C, strain MRC1, stronger effect = lower value 1.03 | [1] 0.995 | [5] 0.988 | [6] 1.03 | [7] 1 | [8] 1.02 | [26] 0.986 | [2] 1.06 | [9] 0.988 | [10] 1.02 | [11] 1.03 | [12] 0.976 | [13] 0.997 | [14] 0.949 | [15] 1.1 | [16] 0.982 | [17] 0.993 | [18] 1.01 | [19] 1.02 | [20] 1.01 | [21] 1.01 | [22] 1.01 | [23] 0.968 | [24] 0.958 | [25] 1.08

CN(C)CC[C@@H](c1ccc(Cl)cc1)c1ccccn1
inactive: [27] 1 | [28] 1 | [29] 0.998 | [8] 1.01 | [30] 1.01 | [31] 1 | [32] 0.999 | [33] 1.01 | [23] 1.01

OC[C@H]1NC[C@@H](O)[C@@H]1O
inactive: [27] 0.993 | S. cerevisiae deletion strains, locus YCL061C, strain MRC1 (second series), stronger effect = lower value 1 | [28] 1.02 | [29] 0.998 | [26] 1.02 | [19] 0.999 | [30] 0.991 | [31] 1 | [32] 0.992 | [33] 1.01 | [23] 0.996 | [24] 1.01
